High-throughput results: PubChem, National Center for Advancing Translational Sciences (NCATS)
KB-3-1 cytotox = kills parental KB-3-1 adenocarcinoma cells | KB-3-1 viability, CellTiter-Glo ATP luminescence, 72 h | Potency, µM (series often up to 46.1 µM), hits mostly cytotoxic | 400,000 tested, 1.4% active | AID 1347075; also: nearly all actives have a fitted effect of over 60% in size
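Screening of KB-3-1 cells (DMEM, 10% FBS, phenol-red free) ran from lowest to highest compound concentration; after 72 h at 37 °C viability was read luminescently and curves fitted.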
TDP1 cell CPT = growth inhibition of DT40 Tdp1-/-;hTDP1 cells with camptothecin (screen for TDP1 inhibitors); chicken DT40 Tdp1-/-;hTDP1 cells + 20 nM CPT, ATP luminescence, 48 h; Potency, µM (doses to about 46.2 µM), for inactives: at the top dose activity change, negative = growth inhibition, usual class: inhibitors; 420,000 tested, 12% active; AID 686979; also: nearly all actives have a fitted effect of over 55% in size
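Cell growth measured by CellTiter-Glo luminescence after a minimum 48 h, 37 C compound exposure with 20 nM CPT in Tdp1-knockout DT40 cells stably expressing hTDP1, seeded 400/well; qHTS titration format.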
HT1080-NT tox = kills 2HG-producing HT-1080-NT fibrosarcoma cells; HT-1080-NT fibrosarcoma viability, CellTiter-Glo ATP luminescence, 48 h; Potency, µM (series often up to 46.1 µM), inactives show at the highest dose activity, negative = less viability, actives largely listed as cytotoxic; 360,000 tested, 1.6% active; AID 686970;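 also: NT is the 2HG producing partner of a matched IDH1 knockdown line; 0% = DMSO-treated cells and -100% = media-only wells without cells; nearly all actives have a fitted effect of over 55% in size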
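Read-out is CellTiter-Glo luminescence after 10 minutes at room temperature, following 48 hours' compound treatment of HT-1080-NT cells (750 cells/well, RPMI, 5% FBS, 37 degrees C).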
DT40 TDP1 no CPT = qHTS for Inhibitors of human tyrosyl-DNA phosphodiesterase 1 (TDP1): qHTS in cells in absence of CPT | DT40 Tdp1-/- hTDP1 cells, no CPT, ATP luminescence, 48 h | 420,000 tested, 15% active | Potency, µM (top dose mostly 46.2 µM), without a hit: at the top dose activity change, negative = growth inhibition, actives largely listed as inhibitors; also: nearly all actives have a fitted effect of over 55% in size
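Chicken DT40 Tdp1-/- cells complemented with human TDP1, screened without camptothecin (DMSO vehicle only), 400 cells/well. Compounds pin-transferred, cells incubated at 37 °C for at least 48 hr. Growth read as ATP-dependent luminescence (CellTiter-Glo, 30 min at RT).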
HT1080 IDH1KD tx = kills HT-1080 cells with IDH1 knockdown | AID 686971 | Potency, µM (doses to about 46.1 µM), for inactives: top-dose activity, negative = toxicity, usual class: cytotoxic | 360,000 tested, 2% active | HT-1080 IDH1 knockdown viability, ATP luminescence, 48 h;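 also: 0% = DMSO wells and -100% = cell-free medium wells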
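Knockdown cells (IDH1KD HT-1080) received compounds 2 h after plating at 750 cells/well and were kept 48 h at 37 °C in 5% FBS RPMI. A CellTiter-Glo luminescence read gave % activity for curve fitting.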
KB-V1 cytotox = kills drug-selected multidrug resistant KB-V1 cells; 400,000 tested, 3.4% active; KB-V1 MDR cells viability, CellTiter-Glo, 72 h; Potency, µM (top dose mostly 46.1 µM), hits mostly cytotoxic; also: nearly all actives have a fitted effect of over 60% in size
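Drug-selected KB-V1 cells, grown in DMEM lacking phenol red with 10% FBS, receive compound titrations; after three days at 37 degrees C, surviving cell ATP is quantified by CellTiter-Glo luminescence and responses normalized and curve-fitted.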
Numbers without * were called inactive; i = inactive; ? = inconclusive; nt = no result shown. The list is not random: actives were taken first. Their share in the collection is about 19%. Calls follow the shape of the dose curve; as a rule, active = well fitted curve in the direction sought with a large enough effect; inconclusive = small, poorly fitted or top-dose-only effect, or another doubt; inactive = no such curve, though single readings can be large; an effect the other way counts as inactive or inconclusive. Unless noted, % is scaled to controls: 0 for no effect and ±100 for the full control effect; potency is read from the fitted curve at half-maximal effect.

SMILES	KB-3-1 cytotox	TDP1 cell CPT	HT1080-NT tox	DT40 TDP1 no CPT	HT1080 IDH1KD tx	KB-V1 cytotox
COc1ccc(Oc2c(C)oc3cc(OC(=O)N4CCOCC4)ccc3c2=O)cc1	i	-1%	-3%	-10%	26%	i
COc1ccc(S(=O)(=O)N2CCOCC2)cc1NC(=O)c1cccc2c(=O)c(C)c(-c3ccccc3)oc12	?	?	-2%	5.2µM*	1%	i
Cc1ccc(-n2nnnc2C(Cl)c2nnnn2-c2ccc(C)cc2)cc1	i	15µM*	?	8.2µM*	?	i
CCc1nnc(NC(=O)CCC(=O)N2CCN(Cc3ccc(Cl)cc3)CC2)s1	i	18µM*	-8%	23µM*	-11%	i
O=C(c1cc2ccccc2oc1=O)N1CCN(c2ccc(Cl)cc2)CC1	i	?	nt	21µM*	nt	i
CCCCOC(=O)c1ccc(NC(=O)/C(C#N)=C/c2ccc(C)o2)cc1	i	0%	nt	-22%	nt	i
Cc1cc(-c2nnc(SCC(=O)Nc3cccc(Cl)c3)n2N)n[nH]1	i	-11%	-1%	-21%	-4%	i
Cc1ccc(N(C(=O)c2ccco2)C(C(=O)NC2CCCC2)c2ccco2)c(C)c1 (stereo not drawn)	i	-27%	-16%	?	-10%	i
O=S(=O)(Nc1ccc(C(F)(F)F)cc1)c1cnc[nH]1	i	18µM*	-11%	23µM*	0%	i
CCn1c(-c2csc(C(C)C)c2)n[nH]c1=S	i	-14%	0%	?	3%	21µM*
CCc1nc(Oc2cccc(F)c2)c2oc3ccccc3c2n1	i	?	nt	?	nt	i
COC(=O)C1=C(C(=O)OC)[C@]2([C@H]3C/C=C\CN[C@@H](Cc4ccccc4)C(=O)N3Cc3ccccc3)C=C[C@H]1O2	?	?	nt	10µM*	nt	?
CN1CCN(S(=O)(=O)c2cccc(C(=O)Nc3cc(C(F)(F)F)ccc3N3CCCCC3)c2)CC1	?	?	-6%	18µM*	0%	?
CC(CN(C)Cc1ccccc1)OC(=O)c1ccc(F)cc1 (stereo not drawn)	i	15µM*	0%	10µM*	0%	i
C(=C\c1nccc2c1[nH]c1ccccc12)/c1ccccc1	?	?	?	15µM*	?	i
CCCCCNC(=O)c1ccc2c(=O)n(CCc3ccccc3)c(=O)[nH]c2c1	i	-12%	nt	-14%	nt	i
CCOC(=O)[C@]12CCC=C1N(Cc1ccccc1)C(=O)[C@H](CC(=O)NCc1ccc(C)o1)C2	i	-29%	-1%	-18%	-7%	?
O=C1[C@H]2[C@@H](c3ccccc3)N[C@]3(CCCN(Cc4ccccc4)C3=O)[C@H]2C(=O)N1Cc1ccccc1	i	-17%	-5%	?	-4%	i
O=C(CCNC(=O)c1ccc(Cl)cc1)Nc1cccc(S(=O)(=O)N2CCCCC2)c1	i	18µM*	4%	23µM*	4%	i
Cc1oc(-c2ccccc2F)nc1CSCC(=O)N1CCN(c2ccccc2)CC1	?	21µM*	nt	9.2µM*	nt	?
COc1cccc(/C=N/NC(=O)CN2CC(c3ccccc3)CC2=O)c1O (stereo not drawn)	?	?	?	18µM*	?	?
N=c1n(CCO)c2ccccc2n1Cc1ccccc1F	i	?	nt	?	nt	i
CCCS(=O)(=O)N1CCCC(c2nc(-c3ccc(OC)cc3)no2)C1 (stereo not drawn)	i	-27%	5%	-21%	6%	13µM*
CC[C@@H](C)C(NC(=O)OC(C)(C)C)c1cn([C@@H](Cc2cc3ccccc3[nH]2)C(=O)N2CCN(C(=O)OC(C)(C)C)CC2)nn1 (stereo partly drawn)	?	23µM*	-12%	23µM*	-1%	?
Cc1c(C)n(Cc2ccccc2)c2ccc(C(=O)NCc3ccco3)cc12	?	?	nt	16µM*	nt	?
SMILES	KB-3-1 cytotox	TDP1 cell CPT	HT1080-NT tox	DT40 TDP1 no CPT	HT1080 IDH1KD tx	KB-V1 cytotox
O=C(CCCCn1c(=O)[nH]c2ccccc2c1=O)N1CCN(c2cccc(C(F)(F)F)c2)CC1	?	16µM*	-2%	?	-29%	?
COc1ccc(OC)c(/C=C/C(=O)Nc2cccc(S(=O)(=O)N3CCCC3)c2)c1	i	23µM*	0%	29µM*	-6%	i
Cc1ccc(S(=O)(=O)Nc2cccc3c2O[C@@H](CN(C)C(=O)Nc2ccc4c(c2)OCO4)[C@H](C)CN([C@@H](C)CO)C3=O)cc1	i	?	-1%	?	0%	i
COCCN=c1scc(-c2ccco2)n1/N=C/c1ccc(O)c(O)c1O	i	?	-8%	?	-14%	?
Cc1ccc(-n2nc3c(c2NC(=O)c2c(-c4ccccc4Cl)noc2C)CSC3)cc1	i	26µM*	?	?	?	i
CCOC(=O)c1c(-c2ccc(C)o2)csc1NC(=O)CSc1nncs1	i	23µM*	?	16µM*	?	15µM*
O=C(Nc1cccc(C(F)(F)F)c1)c1ccc2snnc2c1	i	-24%	nt	4%	nt	i
CC1CCc2cccc3c(O)cc(=O)n1c23 (stereo not drawn)	i	-15%	8%	?	10%	i
Cc1ccccc1COC(=O)c1ccc(-c2nnn(Cc3ccccc3F)n2)cc1	i	-28%	nt	1%	nt	i
C=CC(=O)N=c1sc2ccccc2n1-c1ccccc1	15µM*	2.6µM*	13µM*	2.6µM*	10µM*	7.3µM*
COc1ccc(-c2csc(-c3nc(-c4ccc(Br)s4)cs3)n2)cc1F	i	2%	nt	-9%	nt	i
C=CCOc1cccc(/C=N/NC(=O)CN(c2cc(Cl)ccc2OC)S(=O)(=O)c2ccc(C)c([N+](=O)[O-])c2)c1	i	?	-1%	16µM*	-13%	i
CC(C)CN1C(=O)c2ccc(NC(=O)c3ccccc3F)cc2C1=O	i	-18%	20%	-5%	30%	i
CN1CCC(N2CCN(C3CN(Cc4cn(Cc5cccc(C(F)(F)F)c5)nn4)S(=O)(=O)C3)CC2)CC1 (stereo not drawn)	i	-7%	-5%	-4%	2%	i
